# Data: publication PMC7862700, “An all-to-all approach to the identification of sequence-specific readers for epigenetic DNA modifications on cytosine”
# Experiments:
# Test in all cases: DAPPL (digital affinity profiling via proximity ligation, sequencing); 10 mM Tris-HCl pH 7.5, 50 mM NaCl, 1 mM DTT, 4% glycerol, room temperature, 30 min; GST-TFs on glutathione beads, 16-mer random dsDNA library, 0.1% formaldehyde crosslink after washing; high values mean tight binding
# FLI1 = biological target: T1, FLI1 (Homo sapiens, UniProt Q01543 1-452); conditions: protein: recombinant; tags: N-terminal GST; dsDNA, one strand shown
# T1 sequence: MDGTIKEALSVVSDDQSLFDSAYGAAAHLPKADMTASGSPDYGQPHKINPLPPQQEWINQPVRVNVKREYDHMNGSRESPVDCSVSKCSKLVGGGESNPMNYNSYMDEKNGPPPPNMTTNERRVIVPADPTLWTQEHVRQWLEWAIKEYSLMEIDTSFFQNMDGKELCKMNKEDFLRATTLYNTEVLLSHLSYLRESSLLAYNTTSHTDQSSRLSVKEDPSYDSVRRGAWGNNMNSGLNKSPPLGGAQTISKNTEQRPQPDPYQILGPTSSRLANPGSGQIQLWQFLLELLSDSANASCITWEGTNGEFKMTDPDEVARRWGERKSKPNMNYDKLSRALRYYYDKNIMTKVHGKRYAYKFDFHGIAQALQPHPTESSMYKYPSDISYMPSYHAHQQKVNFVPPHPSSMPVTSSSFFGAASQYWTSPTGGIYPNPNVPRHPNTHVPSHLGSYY
# How it was run: (§1)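 Human transcription factors were made in yeast as GST fusions, captured on glutathione beads and barcoded with DNA. With a tag-only sample included, the pool was incubated with 200 nmole of a random double-stranded 16-mer DNA library in Tris/NaCl/DTT/glycerol buffer at room temperature for 30 min, then crosslinked with 0.1% formaldehyde after washing, ligated by proximity, amplified and sequenced. For binding signal, each hexamer's read frequency for a factor is divided by its frequency for the tag-only sample.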
# ELK1 = biological target: T2, ELK1 (Homo sapiens, UniProt P19419 1-428); conditions: protein: recombinant; tags: N-terminal GST; dsDNA, one strand shown
# T2 sequence: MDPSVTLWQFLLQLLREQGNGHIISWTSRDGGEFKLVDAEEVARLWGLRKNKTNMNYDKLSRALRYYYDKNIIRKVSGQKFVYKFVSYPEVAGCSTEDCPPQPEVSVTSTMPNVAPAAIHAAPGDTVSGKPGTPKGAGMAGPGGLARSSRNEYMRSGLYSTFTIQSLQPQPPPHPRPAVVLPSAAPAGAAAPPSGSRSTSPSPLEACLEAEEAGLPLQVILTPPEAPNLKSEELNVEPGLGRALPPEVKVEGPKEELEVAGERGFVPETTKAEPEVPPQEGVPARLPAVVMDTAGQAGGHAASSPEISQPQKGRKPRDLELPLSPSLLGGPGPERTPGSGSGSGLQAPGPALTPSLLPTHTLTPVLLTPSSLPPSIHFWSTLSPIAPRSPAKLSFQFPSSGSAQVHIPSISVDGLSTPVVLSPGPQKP
# How it was run: as §1
# GABPA = biological target: T3, GABPA (Homo sapiens, UniProt Q06546 1-454); conditions: protein: recombinant; tags: N-terminal GST; dsDNA, one strand shown
# T3 sequence: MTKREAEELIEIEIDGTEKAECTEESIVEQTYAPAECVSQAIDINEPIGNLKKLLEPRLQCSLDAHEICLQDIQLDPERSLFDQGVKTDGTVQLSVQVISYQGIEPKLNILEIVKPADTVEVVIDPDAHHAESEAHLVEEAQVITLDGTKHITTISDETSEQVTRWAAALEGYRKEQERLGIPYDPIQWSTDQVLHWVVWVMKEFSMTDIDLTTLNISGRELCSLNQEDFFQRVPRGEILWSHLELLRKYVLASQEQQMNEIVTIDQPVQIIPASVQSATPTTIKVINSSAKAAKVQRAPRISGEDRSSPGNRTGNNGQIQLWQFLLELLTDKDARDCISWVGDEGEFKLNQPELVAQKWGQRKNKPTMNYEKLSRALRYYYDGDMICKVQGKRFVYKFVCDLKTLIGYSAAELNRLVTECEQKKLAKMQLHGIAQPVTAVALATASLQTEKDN
# How it was run: as §1
# ERG = biological target: T4, ERG (Homo sapiens, UniProt P11308 1-479); conditions: protein: recombinant; tags: N-terminal GST; dsDNA, one strand shown
# T4 sequence: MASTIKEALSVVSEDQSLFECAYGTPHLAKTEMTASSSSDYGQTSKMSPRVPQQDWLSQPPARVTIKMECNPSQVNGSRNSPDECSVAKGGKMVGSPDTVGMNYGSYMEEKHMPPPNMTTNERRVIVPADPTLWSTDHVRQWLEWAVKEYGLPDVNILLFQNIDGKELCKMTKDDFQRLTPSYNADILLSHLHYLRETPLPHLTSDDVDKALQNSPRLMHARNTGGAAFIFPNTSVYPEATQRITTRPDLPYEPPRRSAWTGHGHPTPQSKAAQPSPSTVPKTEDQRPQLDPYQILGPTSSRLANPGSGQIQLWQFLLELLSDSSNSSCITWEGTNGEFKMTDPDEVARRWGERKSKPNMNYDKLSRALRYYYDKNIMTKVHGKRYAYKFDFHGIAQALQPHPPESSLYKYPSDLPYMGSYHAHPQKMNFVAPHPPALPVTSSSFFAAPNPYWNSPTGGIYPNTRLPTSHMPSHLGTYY
# How it was run: as §1
# ELF1 = ELF1 (Homo sapiens, UniProt P32519 1-619); conditions: protein: recombinant; tags: N-terminal GST; dsDNA, one strand shown
# Sequence of ELF1 (P32519 whole entry): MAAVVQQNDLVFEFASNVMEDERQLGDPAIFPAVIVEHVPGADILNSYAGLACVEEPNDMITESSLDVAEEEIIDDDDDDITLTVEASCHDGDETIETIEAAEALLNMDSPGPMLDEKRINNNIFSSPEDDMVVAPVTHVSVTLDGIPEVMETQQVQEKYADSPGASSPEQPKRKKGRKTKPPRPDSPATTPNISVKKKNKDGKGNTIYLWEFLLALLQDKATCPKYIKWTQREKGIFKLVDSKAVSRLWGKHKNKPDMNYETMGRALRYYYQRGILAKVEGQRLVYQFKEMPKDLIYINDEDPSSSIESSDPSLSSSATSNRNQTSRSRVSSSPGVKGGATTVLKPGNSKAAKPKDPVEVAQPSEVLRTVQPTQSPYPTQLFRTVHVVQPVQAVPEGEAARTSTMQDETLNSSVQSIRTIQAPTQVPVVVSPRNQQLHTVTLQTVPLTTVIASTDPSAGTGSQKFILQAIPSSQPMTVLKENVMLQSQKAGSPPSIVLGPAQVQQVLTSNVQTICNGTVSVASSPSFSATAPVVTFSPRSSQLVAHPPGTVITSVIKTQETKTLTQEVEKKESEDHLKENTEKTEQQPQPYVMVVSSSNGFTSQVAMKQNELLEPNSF
# How it was run: as §1
# EHF = biological target: T5, EHF (Homo sapiens, UniProt Q9NZC4 1-300); conditions: protein: recombinant; tags: N-terminal GST; dsDNA, one strand shown
# T5 sequence: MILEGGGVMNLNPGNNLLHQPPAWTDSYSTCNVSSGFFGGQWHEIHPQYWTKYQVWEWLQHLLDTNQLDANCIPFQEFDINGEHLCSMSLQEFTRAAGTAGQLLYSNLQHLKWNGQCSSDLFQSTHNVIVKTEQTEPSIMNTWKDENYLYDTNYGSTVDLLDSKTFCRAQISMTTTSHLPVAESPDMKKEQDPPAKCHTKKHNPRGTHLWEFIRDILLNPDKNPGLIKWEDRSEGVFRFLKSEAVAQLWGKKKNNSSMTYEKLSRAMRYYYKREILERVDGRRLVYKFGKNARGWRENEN
# How it was run: as §1
# SPI1 = SPI1 (Homo sapiens, UniProt P17947 1-270); conditions: protein: recombinant; tags: N-terminal GST; dsDNA, one strand shown
# How it was run: as §1
# SPIB = SPIB (Homo sapiens, UniProt Q01892 1-262); conditions: protein: recombinant; tags: N-terminal GST; dsDNA, one strand shown
# Sequence of SPIB (Q01892 whole entry): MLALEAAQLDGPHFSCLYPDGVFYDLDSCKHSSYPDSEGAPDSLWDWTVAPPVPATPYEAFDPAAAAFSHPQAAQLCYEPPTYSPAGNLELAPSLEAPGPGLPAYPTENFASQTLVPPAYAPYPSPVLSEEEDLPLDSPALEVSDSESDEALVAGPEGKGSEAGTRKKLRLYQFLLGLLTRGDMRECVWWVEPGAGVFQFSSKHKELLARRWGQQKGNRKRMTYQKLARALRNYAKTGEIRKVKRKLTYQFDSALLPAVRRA
# How it was run: as §1
# ELK3 = biological target: T6, ELK3 (Homo sapiens, UniProt P41970 1-407); conditions: protein: recombinant; tags: N-terminal GST; dsDNA, one strand shown
# T6 sequence: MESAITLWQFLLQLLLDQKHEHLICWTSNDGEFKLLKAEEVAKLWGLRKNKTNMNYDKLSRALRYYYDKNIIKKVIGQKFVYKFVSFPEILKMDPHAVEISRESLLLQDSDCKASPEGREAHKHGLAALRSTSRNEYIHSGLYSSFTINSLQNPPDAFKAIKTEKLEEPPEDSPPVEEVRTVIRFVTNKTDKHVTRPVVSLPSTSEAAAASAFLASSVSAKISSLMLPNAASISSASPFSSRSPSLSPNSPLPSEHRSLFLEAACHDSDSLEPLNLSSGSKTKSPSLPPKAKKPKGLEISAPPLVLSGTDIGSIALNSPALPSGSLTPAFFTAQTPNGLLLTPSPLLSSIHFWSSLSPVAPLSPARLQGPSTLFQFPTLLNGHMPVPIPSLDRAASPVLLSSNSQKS
# How it was run: as §1
# FEV = biological target: T7, FEV (Homo sapiens, UniProt Q99581 1-238); conditions: protein: recombinant; tags: N-terminal GST; dsDNA, one strand shown
# T7 sequence: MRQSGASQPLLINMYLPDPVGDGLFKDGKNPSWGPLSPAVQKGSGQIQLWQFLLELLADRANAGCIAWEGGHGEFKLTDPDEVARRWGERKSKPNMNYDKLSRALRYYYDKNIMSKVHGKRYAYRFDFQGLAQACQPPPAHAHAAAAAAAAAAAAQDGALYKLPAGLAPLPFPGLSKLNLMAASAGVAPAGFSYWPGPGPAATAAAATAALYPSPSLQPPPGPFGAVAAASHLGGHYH
# How it was run: as §1
# ETV5 = ETV5 (Homo sapiens, UniProt P41161 1-510); conditions: protein: recombinant; tags: N-terminal GST; dsDNA, one strand shown
# Sequence of ETV5 (P41161 whole entry): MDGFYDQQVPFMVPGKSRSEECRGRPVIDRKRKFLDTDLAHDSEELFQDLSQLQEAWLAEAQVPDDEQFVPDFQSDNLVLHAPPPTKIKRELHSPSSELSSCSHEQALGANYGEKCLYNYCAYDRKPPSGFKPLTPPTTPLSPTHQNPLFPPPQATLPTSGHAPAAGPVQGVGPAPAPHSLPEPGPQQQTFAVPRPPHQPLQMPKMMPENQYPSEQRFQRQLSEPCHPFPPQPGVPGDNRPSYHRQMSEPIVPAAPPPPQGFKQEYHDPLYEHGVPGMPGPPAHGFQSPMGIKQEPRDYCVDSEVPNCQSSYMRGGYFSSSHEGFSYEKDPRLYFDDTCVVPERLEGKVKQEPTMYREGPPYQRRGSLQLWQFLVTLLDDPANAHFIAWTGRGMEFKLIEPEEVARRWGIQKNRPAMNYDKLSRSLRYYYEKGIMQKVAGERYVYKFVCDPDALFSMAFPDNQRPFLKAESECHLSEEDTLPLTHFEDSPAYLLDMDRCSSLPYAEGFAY
# How it was run: as §1
# HSF1 = HSF1 (Homo sapiens, UniProt Q00613 1-529); conditions: protein: recombinant; tags: N-terminal GST; chain copies: 3; dsDNA, one strand shown
# Sequence of HSF1 (Q00613 whole entry): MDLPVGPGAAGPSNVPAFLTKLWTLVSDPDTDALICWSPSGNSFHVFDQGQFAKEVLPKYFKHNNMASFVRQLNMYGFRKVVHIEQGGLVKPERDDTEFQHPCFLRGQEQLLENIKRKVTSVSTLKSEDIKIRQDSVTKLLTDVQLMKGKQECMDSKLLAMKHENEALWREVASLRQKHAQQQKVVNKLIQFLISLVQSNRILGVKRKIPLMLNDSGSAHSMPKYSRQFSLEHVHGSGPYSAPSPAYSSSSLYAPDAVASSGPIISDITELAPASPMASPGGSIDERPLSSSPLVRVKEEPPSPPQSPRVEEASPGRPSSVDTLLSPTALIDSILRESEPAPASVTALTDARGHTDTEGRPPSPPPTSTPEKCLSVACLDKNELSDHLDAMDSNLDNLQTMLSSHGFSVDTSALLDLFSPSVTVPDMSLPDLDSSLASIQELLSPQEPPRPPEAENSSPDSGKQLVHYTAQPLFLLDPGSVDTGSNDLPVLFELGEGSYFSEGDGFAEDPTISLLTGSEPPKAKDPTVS
# How it was run: as §1
# SPIC = biological target: T8, SPIC (Homo sapiens, UniProt Q8N5J4 1-248); conditions: protein: recombinant; tags: N-terminal GST; dsDNA, one strand shown
# T8 sequence: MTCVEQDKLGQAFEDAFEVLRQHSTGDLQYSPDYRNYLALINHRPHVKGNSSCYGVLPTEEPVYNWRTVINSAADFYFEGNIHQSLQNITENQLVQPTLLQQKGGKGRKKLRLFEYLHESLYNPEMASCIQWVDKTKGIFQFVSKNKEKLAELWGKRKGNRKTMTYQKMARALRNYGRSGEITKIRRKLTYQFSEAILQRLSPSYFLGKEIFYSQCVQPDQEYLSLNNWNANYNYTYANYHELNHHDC
# How it was run: as §1
# ELF4 = ELF4 (Homo sapiens, UniProt Q99607 1-663); conditions: protein: recombinant; tags: N-terminal GST; dsDNA, one strand shown
# Sequence of ELF4 (Q99607 whole entry): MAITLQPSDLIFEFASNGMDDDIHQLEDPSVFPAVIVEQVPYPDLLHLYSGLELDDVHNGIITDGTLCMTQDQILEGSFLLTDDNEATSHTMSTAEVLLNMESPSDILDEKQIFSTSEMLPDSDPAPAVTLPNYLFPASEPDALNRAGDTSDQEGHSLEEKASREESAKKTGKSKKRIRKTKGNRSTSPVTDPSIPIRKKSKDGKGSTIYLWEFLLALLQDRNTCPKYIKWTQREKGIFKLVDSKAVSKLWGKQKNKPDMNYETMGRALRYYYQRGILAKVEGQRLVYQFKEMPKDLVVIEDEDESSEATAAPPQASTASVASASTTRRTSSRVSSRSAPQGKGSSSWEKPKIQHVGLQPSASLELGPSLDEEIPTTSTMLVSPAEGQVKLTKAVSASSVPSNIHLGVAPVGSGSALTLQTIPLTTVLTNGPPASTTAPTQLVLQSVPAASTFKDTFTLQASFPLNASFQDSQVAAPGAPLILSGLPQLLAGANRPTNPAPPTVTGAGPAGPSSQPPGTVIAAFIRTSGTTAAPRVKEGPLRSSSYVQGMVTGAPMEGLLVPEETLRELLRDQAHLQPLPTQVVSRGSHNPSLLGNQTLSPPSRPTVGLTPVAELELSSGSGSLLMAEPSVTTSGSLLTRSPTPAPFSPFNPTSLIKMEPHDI
# How it was run: as §1
# ELK4 = biological target: T9, ELK4 (Homo sapiens, UniProt P28324-2 1-405); conditions: protein: recombinant; tags: N-terminal GST; dsDNA, one strand shown
# T9 sequence: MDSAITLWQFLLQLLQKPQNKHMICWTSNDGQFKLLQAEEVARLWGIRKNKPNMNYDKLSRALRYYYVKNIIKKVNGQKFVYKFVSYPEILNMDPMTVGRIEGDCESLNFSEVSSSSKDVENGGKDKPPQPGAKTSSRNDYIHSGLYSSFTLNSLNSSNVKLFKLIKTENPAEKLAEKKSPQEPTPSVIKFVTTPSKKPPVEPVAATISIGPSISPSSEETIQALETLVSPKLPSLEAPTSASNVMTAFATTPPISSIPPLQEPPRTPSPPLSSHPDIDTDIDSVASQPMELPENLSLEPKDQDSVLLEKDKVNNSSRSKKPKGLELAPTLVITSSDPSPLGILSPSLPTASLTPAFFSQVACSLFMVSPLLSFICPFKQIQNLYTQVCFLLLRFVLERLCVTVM
# How it was run: as §1
# ETV2 = biological target: T10, ETV2 (Homo sapiens, UniProt O00321 1-342); conditions: protein: recombinant; tags: N-terminal GST; dsDNA, one strand shown
# T10 sequence: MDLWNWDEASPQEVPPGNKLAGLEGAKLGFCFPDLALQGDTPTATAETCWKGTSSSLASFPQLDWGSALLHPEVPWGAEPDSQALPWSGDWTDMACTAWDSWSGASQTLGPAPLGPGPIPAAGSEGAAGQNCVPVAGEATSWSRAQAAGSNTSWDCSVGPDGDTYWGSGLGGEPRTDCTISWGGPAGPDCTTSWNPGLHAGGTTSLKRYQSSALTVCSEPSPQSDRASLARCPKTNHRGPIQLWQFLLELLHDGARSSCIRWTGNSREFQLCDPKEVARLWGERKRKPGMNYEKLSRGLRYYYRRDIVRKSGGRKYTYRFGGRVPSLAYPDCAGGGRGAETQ
# How it was run: as §1
# ELF3 = biological target: T11, ELF3 (Homo sapiens, UniProt P78545 1-371); conditions: protein: recombinant; tags: N-terminal GST; dsDNA, one strand shown
# T11 sequence: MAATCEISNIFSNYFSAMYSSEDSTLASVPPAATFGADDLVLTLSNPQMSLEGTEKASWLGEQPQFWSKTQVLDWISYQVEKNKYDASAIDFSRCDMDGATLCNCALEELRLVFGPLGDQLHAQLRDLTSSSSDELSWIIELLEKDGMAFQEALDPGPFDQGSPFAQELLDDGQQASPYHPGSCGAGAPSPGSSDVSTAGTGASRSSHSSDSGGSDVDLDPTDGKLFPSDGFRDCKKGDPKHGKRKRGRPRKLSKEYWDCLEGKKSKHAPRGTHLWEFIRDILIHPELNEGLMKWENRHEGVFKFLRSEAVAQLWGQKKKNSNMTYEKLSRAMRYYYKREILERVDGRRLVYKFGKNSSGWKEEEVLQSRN
# How it was run: as §1
# CRX = CRX (Homo sapiens, UniProt O43186 1-299); conditions: protein: recombinant; tags: N-terminal GST; dsDNA, one strand shown
# Sequence of CRX (O43186 whole entry): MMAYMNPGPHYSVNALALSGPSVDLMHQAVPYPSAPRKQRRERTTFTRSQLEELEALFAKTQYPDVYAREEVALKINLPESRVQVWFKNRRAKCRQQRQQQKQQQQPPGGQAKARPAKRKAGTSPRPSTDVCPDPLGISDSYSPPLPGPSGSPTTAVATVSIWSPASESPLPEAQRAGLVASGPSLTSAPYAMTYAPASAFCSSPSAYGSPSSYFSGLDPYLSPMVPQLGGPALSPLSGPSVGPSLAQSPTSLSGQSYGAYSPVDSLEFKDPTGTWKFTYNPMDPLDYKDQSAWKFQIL
# How it was run: as §1
# ETV1 = ETV1 (Homo sapiens, UniProt P50549 1-477); conditions: protein: recombinant; tags: N-terminal GST; dsDNA, one strand shown
# Sequence of ETV1 (P50549 whole entry): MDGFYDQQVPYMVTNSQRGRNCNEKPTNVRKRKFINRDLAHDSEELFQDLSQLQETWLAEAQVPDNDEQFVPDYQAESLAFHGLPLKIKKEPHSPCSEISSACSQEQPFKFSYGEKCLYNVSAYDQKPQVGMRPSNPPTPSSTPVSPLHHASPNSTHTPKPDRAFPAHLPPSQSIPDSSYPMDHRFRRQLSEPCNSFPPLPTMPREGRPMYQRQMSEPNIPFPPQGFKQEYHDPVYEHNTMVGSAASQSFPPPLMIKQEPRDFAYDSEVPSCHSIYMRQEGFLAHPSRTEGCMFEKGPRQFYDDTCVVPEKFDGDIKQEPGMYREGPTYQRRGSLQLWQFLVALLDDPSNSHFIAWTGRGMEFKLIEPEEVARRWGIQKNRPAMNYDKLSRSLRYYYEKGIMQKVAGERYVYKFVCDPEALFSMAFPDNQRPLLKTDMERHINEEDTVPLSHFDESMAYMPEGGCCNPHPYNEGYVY
# How it was run: as §1
sequence,measurement,setting,value
TTAAGG,binding signal,FLI1,"1.14 fold enrichment (6-mer frequency, TF over GST control)"
same,binding signal,ELK1,"1.14 fold enrichment (6-mer frequency, TF over GST control)"
same,binding signal,GABPA,"1.2 fold enrichment (6-mer frequency, TF over GST control)"
same,binding signal,ERG,"1.18 fold enrichment (6-mer frequency, TF over GST control)"
same,binding signal,ELF1,"1.13 fold enrichment (6-mer frequency, TF over GST control)"
same,binding signal,EHF,"1.13 fold enrichment (6-mer frequency, TF over GST control)"
same,binding signal,SPI1,"1.26 fold enrichment (6-mer frequency, TF over GST control)"
same,binding signal,SPIB,"1.15 fold enrichment (6-mer frequency, TF over GST control)"
same,binding signal,ELK3,"1.06 fold enrichment (6-mer frequency, TF over GST control)"
same,binding signal,FEV,"1.16 fold enrichment (6-mer frequency, TF over GST control)"
same,binding signal,ETV5,"1.11 fold enrichment (6-mer frequency, TF over GST control)"
same,binding signal,HSF1,"1.67 fold enrichment (6-mer frequency, TF over GST control)"
same,binding signal,SPIC,"1.23 fold enrichment (6-mer frequency, TF over GST control)"
same,binding signal,ELF4,"1.14 fold enrichment (6-mer frequency, TF over GST control)"
same,binding signal,ELK4,"1.25 fold enrichment (6-mer frequency, TF over GST control)"
same,binding signal,ETV2,"1.23 fold enrichment (6-mer frequency, TF over GST control)"
same,binding signal,ELF3,"1.2 fold enrichment (6-mer frequency, TF over GST control)"
same,binding signal,CRX,"2.78 fold enrichment (6-mer frequency, TF over GST control)"
same,binding signal,ETV1,"1.15 fold enrichment (6-mer frequency, TF over GST control)"
